Test results: PubChem BioAssay
The source made the active and inactive calls.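 The calls were made as follows: active = primary screen hit whose fluorescence ratio, in both repeats, exceeds the weak agonist control mean by 3 SD; inactive = the rest.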

Tested on: TRPC4 (transient receptor potential cation channel C4 beta), mouse
Assay: positive allosteric modulators of mouse TRPC4, confirmation, cell-based, second round, Fluo-4, HEK293 TRPC4beta/mu-opioid, 1 µM (AID 2554)
Conditions: DAMGO EC20, Fluo-4 calcium flux, at 1 µM

outcome, inactive:
CC(C)C(NC(=O)c1ccc(C(C)(C)C)cc1)C(=O)NCC(c1ccccc1)N(C)C (centres undefined), CN(C)CCCN(C(=O)c1ccc(S(=O)(=O)N2CCCC2)cc1)c1nc2c(F)cc(F)cc2s1, CCC1CCCCN1CCN1C(=O)C2C(C(=O)Nc3ccc(OC)cc3)C3C=CC2(O3)C1C(=O)NC1CCCCC1 (centres undefined), Cc1cc(Nc2ccc(C)c(C)c2)c2ccccc2n1, CCCc1nc2ccccc2n1Cc1ccccc1OC, CCCCOc1ccc(Nc2cc(Cl)ccc2C(=O)O)cn1, N#Cc1c(N)sc2c1CCCCCC2, Cc1cc(OCc2cc(C(=O)NCCN3CCCCC3CO)no2)cc(C)c1Cl (centres undefined), Cc1cccc(C)c1-n1cccc1/C=C1\SC(=S)N(c2cccc(C(=O)O)c2)C1=O, Clc1ccc(COc2ccccc2CNCc2cccnc2)cc1, C=CCOc1ccc(C2CC(C)=NN2c2ccccc2)cc1 (centres undefined), CCCCN=C(Nc1ccc(Cl)cc1)c1cccnc1, OCc1ccccc1CNCc1ccccc1, Cc1ccc(Nc2cc(C)nc3ccc(C)cc23)cc1, C=CCSc1nnc2n(-c3ccccc3OC)c(=O)c3c4c(sc3n12)CCC4, Cc1ccc(NC(=O)CN2CCc3ccccc3C2)cc1F, c1ccc(CN2CCN(Cc3c[nH]c4ccccc34)CC2)cc1, OCCNc1nc2ccccc2n1CCN1CCCCC1, COc1ccc(NC(=O)c2c[nH]n3c(=O)cc(C4CCN(C(=O)OC(C)(C)C)CC4)nc23)cc1Cl, CC1CCCN1CC#CC(O)(c1ccccc1)c1ccccc1 (centres undefined), CCOC(=O)c1c(N)sc(C(O)(C(F)(F)F)C(F)(F)F)c1-c1ccccc1, CCCCN(Cc1ccccc1)C(=O)C1CCN(Cc2sccc2C)CC1, CCc1ccc2nc3nc(C)cc(C)c3c(N)c2c1, Cc1ccc(C)c(S(=O)(=O)/N=C2\C=C(NS(=O)(=O)c3ccccc3)C(=O)c3ccccc32)c1, Cc1ccn2c(-c3csc(NCc4ccco4)n3)c(C)nc2c1, CCCCC(=O)N(c1ccc(C(=O)O)cc1)c1nc(-c2ccc(Cl)cc2)c(CC)s1, CC(=O)c1ccc2c(c1)N(C)c1ccccc1S2, Cc1ccc2c(c1)N(C(=O)CCC(=O)Nc1ccccc1Br)CC(C)O2 (centres undefined), OCC1(CCCc2ccccc2)CCN(Cc2cc(F)ccc2F)CC1, CC(C)c1ccc(S(=O)(=O)/N=C2\C=C(NS(=O)(=O)c3ccccc3)C(=O)c3ccccc32)cc1, Cc1cc(NCc2ccccc2)nc(N2CCOCC2)n1, CCOc1ccc(NC(=O)c2c[nH]n3c(=O)cc(C4CCN(C(=O)OC(C)(C)C)CC4)nc23)cc1, COCCn1c(SCc2cc(C(C)=O)ccc2OC)nc2cc(Cl)ccc2c1=O, CCc1cc(C(c2cccc(OC)c2)N2CCOCC2)c(NC(=O)c2ccccc2)s1 (centres undefined), CC(=O)Nc1ccc(S(=O)(=O)NC2=C(N3CCN(Cc4ccccc4)CC3)C(=O)c3ccccc3C2=O)cc1, COc1ccc(C2=NN(C(=O)c3ccccc3)C(c3ccc(OC)c(OC)c3)C2)c(O)c1 (centres undefined), COc1cccc(CNC(=O)CCC2CCCN(Cc3cc(Cl)ccc3O)C2)c1 (centres undefined), Cc1c(CN2CCC(n3nccc3NC(=O)CCc3ccccc3)CC2)cnn1C, CCOC(=O)C(C)Sc1nc2c(c(=O)[nH]c(=O)n2C)n1Cc1ccc(Cl)cc1 (centres undefined)
